The target of this test is T1, GST-Ap-NF-kB RHD (Exaiptasia pallida (Aiptasia), UniProt A0A913YAJ5 2-422).
T1 sequence: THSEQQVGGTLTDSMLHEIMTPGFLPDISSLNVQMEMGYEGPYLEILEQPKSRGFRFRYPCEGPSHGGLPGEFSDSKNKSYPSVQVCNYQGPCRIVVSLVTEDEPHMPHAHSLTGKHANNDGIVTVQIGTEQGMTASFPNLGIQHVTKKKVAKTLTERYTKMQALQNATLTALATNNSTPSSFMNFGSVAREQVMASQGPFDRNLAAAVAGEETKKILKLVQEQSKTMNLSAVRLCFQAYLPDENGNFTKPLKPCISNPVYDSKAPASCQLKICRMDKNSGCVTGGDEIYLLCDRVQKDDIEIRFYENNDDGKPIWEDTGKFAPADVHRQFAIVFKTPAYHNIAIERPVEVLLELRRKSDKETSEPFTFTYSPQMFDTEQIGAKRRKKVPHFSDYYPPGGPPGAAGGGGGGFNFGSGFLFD
Nature of the test: protein-binding microarray (PBM); PBM: ~300 nM protein, 6 mM HEPES pH 7.8, 80 mM KCl, 0.5 mM EDTA, 0.5 mM EGTA, 6% glycerol, 35 ng/ul poly-dIdC, 1% milk, 1 h, room temperature; Ap Aiptasia and Nv Nematostella (sea anemones) / Co Capsaspora / Aq Amphimedon (sponge) / Dm Drosophila / Hu human; RHD is the Rel homology domain; high values mean tight binding. The conditions noted are these: dsDNA, one strand shown.
Sequence “CCGATTAACATCAAGGGGGTAAATGATGTTAATCGGGTCTTGATTCGCTTGACGCTGCTG” returned a binding signal of 5.28 z-score. Under “CCGATTAACATCAGGGAAAACGATGATGTTAATCGGGTCTTGATTCGCTTGACGCTGCTG” stands 2.75 z-score; under “CCGATTAACATCAATCTACCCCCTGATGTTAATCGGGTCTTGATTCGCTTGACGCTGCTG”, 4.86 z-score.

With “CCGATTAACATCAATATAGTCCCTGATGTTAATCGGGTCTTGATTCGCTTGACGCTGCTG”, the binding signal is 5.51 z-score. Under “CCGATTAACATCACTAAATTCCCTGATGTTAATCGGGTCTTGATTCGCTTGACGCTGCTG” stands 3.8 z-score. The sequence “CCGATTAACATCAATTCCCAAGGTGATGTTAATCGGGTCTTGATTCGCTTGACGCTGCTG” returned a binding signal of 1.3 z-score. Regarding “CCGATTAACATCAGGGAAAACCATGATGTTAATCGGGTCTTGATTCGCTTGACGCTGCTG”, the binding signal was found to be 3.89 z-score. Under “CCGATTAACATCAAGCAATTCCCTGATGTTAATCGGGTCTTGATTCGCTTGACGCTGCTG” stands 3.2 z-score. With “CCGATTAACATCAGGGGATCTACTGATGTTAATCGGGTCTTGATTCGCTTGACGCTGCTG” the figure was 5.31 z-score; with “CCGATTAACATCAGGGAGCCCCCTGATGTTAATCGGGTCTTGATTCGCTTGACGCTGCTG”, 8.32 z-score; with “CCGATTAACATCAAAAAAACCCATGATGTTAATCGGGTCTTGATTCGCTTGACGCTGCTG”, 3.72 z-score. The sequence “CCGATTAACATCAGGGAAAGAACTGATGTTAATCGGGTCTTGATTCGCTTGACGCTGCTG” returned a binding signal of 1.89 z-score. With “CCGATTAACATCAGGGATTTTCATGATGTTAATCGGGTCTTGATTCGCTTGACGCTGCTG” the figure was 5.23 z-score; with “CCGATTAACATCACTTTACCCCCTGATGTTAATCGGGTCTTGATTCGCTTGACGCTGCTG”, 4.02 z-score; with “CCGATTAACATCAAGGGGGAGGGTGATGTTAATCGGGTCTTGATTCGCTTGACGCTGCTG”, 4.24 z-score.

Sequence “CCGATTAACATCAGGGAATCCACTGATGTTAATCGGGTCTTGATTCGCTTGACGCTGCTG” yielded a binding signal of 3.05 z-score.

As for “CCGATTAACATCAACATGGGAATTGATGTTAATCGGGTCTTGATTCGCTTGACGCTGCTG”, the binding signal was 1.01 z-score. With “CCGATTAACATCAAGGGGGGTGGTGATGTTAATCGGGTCTTGATTCGCTTGACGCTGCTG”, the binding signal is 3.51 z-score. Under “CCGATTAACATCATGGAGGGAGGTGATGTTAATCGGGTCTTGATTCGCTTGACGCTGCTG” stands 1.29 z-score; under “CCGATTAACATCAGGGGGTCTACTGATGTTAATCGGGTCTTGATTCGCTTGACGCTGCTG”, 4.22 z-score.

Regarding “CCGATTAACATCAGGCGATTCCCTGATGTTAATCGGGTCTTGATTCGCTTGACGCTGCTG”, the binding signal amounted to 1.93 z-score. Turning to “CCGATTAACATCACATTCTCCCCTGATGTTAATCGGGTCTTGATTCGCTTGACGCTGCTG”, the binding signal turned out to be 4.7 z-score. Turning to “CCGATTAACATCAGGGGGGGTGATGATGTTAATCGGGTCTTGATTCGCTTGACGCTGCTG”, the binding signal stood at 3.51 z-score. Sequence “CCGATTAACATCAAGTATTCCCATGATGTTAATCGGGTCTTGATTCGCTTGACGCTGCTG” returned a binding signal of 2.44 z-score. “CCGATTAACATCAGGGAAATATATGATGTTAATCGGGTCTTGATTCGCTTGACGCTGCTG” came in with a binding signal of 3.7 z-score. Under “CCGATTAACATCAAAAATCACCCTGATGTTAATCGGGTCTTGATTCGCTTGACGCTGCTG” stands 2.67 z-score; under “CCGATTAACATCACCCAACCCCCTGATGTTAATCGGGTCTTGATTCGCTTGACGCTGCTG”, 4.6 z-score; under “CCGATTAACATCACGAAAATCCCTGATGTTAATCGGGTCTTGATTCGCTTGACGCTGCTG”, 4.71 z-score. Under “CCGATTAACATCACCTTCCCCCCTGATGTTAATCGGGTCTTGATTCGCTTGACGCTGCTG” stands 4.15 z-score; under “CCGATTAACATCAGGGATTTCTATGATGTTAATCGGGTCTTGATTCGCTTGACGCTGCTG”, 4.28 z-score; under “CCGATTAACATCACAGGGAAAAATGATGTTAATCGGGTCTTGATTCGCTTGACGCTGCTG”, 2.81 z-score. With “CCGATTAACATCAGGGTAAAACCTGATGTTAATCGGGTCTTGATTCGCTTGACGCTGCTG” the figure was 1.98 z-score; with “CCGATTAACATCAACATGGGAAATGATGTTAATCGGGTCTTGATTCGCTTGACGCTGCTG”, 1.54 z-score; with “CCGATTAACATCAGGAATACCCCTGATGTTAATCGGGTCTTGATTCGCTTGACGCTGCTG”, 6.59 z-score. Take “CCGATTAACATCAGGGGTTACACTGATGTTAATCGGGTCTTGATTCGCTTGACGCTGCTG”: the binding signal was found to be 2.67 z-score. With “CCGATTAACATCAGGGAATATTATGATGTTAATCGGGTCTTGATTCGCTTGACGCTGCTG” the figure was 5.06 z-score.

As to “CCGATTAACATCAGGGGGTGTACTGATGTTAATCGGGTCTTGATTCGCTTGACGCTGCTG”, the binding signal turned out to be 3.65 z-score. With “CCGATTAACATCAGGGAACTTTATGATGTTAATCGGGTCTTGATTCGCTTGACGCTGCTG” the figure was 4.27 z-score; with “CCGATTAACATCAGACCTCCCCCTGATGTTAATCGGGTCTTGATTCGCTTGACGCTGCTG”, 6.03 z-score.

These data come from PMC5700166.
